Structures are written as SMILES. Out of some 220,000 compounds screened, about 2,000 (0.91%) were called active. Another 2% or so got no clear call; they are omitted. No stated cut-off is given here; in the data, inconclusive means inhibition above about 80% without an active follow-up result; inactive means below that; test concentration not stated here. A selection follows. Results with a measured potency or affinity are listed apart.

A word on the inhibition: it is the relative decrease from the control value, in per cent.

The assay can be described thus: M. tuberculosis H37Rv growth inhibitors, H37Rv strain (AID 1626).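 Further: bacteria incubated seven days before Alamar blue readout; 0% = bacteria only wells and 100% = bacteria with antibiotic wells.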 The settings on record: active compounds read high, concentration not given here.
Consider `O=C(Nc1ccc(F)cc1)N1CCN(c2nc3ccccc3s2)CC1`, for which the inhibition was 6.46% (inactive).
For `O=C(Nc1ccccc1)N1CCN(c2nc3ccccc3s2)CC1` the value was -10% (inactive); for `CC(=O)Cc1nsc(NC(=O)c2ccc(-c3ccc(Cl)cc3Cl)o2)n1`, -7.01% (inactive).
Turning to `Cc1ccc(OCC(=O)N(Cc2cccs2)C2CCS(=O)(=O)C2)cc1C` (stereo not drawn), the inhibition was 1.52% (inactive).
Next, `CC(C)C1OC(c2cccc(NC(=O)c3cccs3)c2)OCC1(C)C` (stereo not drawn): 3.13% (inactive).
On to `CCCCOc1ccc(CSCCN=C(N)N)cc1`, for which the inhibition is 10.7% (inactive).
Next, `Nc1c(C(=O)NCCN2CCOCC2)c2nc3ccccc3nc2n1Cc1ccccc1`: 13.8% (inactive); `Nc1c(C(=O)NCc2ccc(F)cc2)c2nc3ccccc3nc2n1CCCN1CCOCC1`: 14.5% (inactive).
`Nc1c(C(=O)NCCN2CCOCC2)c2nc3ccccc3nc2n1CCc1ccccc1`: the inhibition was 34.9% (inactive).
For `CCCCCn1c(N)c(C(=O)NCCN2CCOCC2)c2nc3ccccc3nc21` the value was 27.3% (inactive); for `COc1ccc(CNC(=O)c2c(N)n(CCCN3CCOCC3)c3nc4ccccc4nc23)cc1`, 16.6% (inactive).
Next, `COc1ccc(CCNC(=O)c2c(N)n(CCN3CCOCC3)c3nc4ccccc4nc23)cc1OC`: 20.2% (inactive).
In the case of `CS(=O)(=O)c1ccc(C(=O)OCC(=O)NC23CC4CC(CC(C4)C2)C3)cc1[N+](=O)[O-]`, the inhibition is 6.01% (inactive).
Consider `Cc1c(N=C2SCC(=O)N2/N=C\c2ccc(Br)cc2)c(=O)n(-c2ccccc2)n1C`, for which the inhibition was 2.9% (inactive).
Regarding `Cn1c(N)c(C(=O)COC(=O)CCCc2nc3ccccc3s2)c(=O)n(C)c1=O`, the inhibition was 3.44% (inactive).
For `COc1cc(C(=O)NCCc2ccc(S(=O)(=O)N3CCCC3)cc2)cc(OC)c1OC` the value was -6.26% (inactive).
Next, `CCCC1(C(=O)OCC)NC(c2ccc(O)cc2)C2C(=O)N(c3ccc4c(c3)OCCO4)C(=O)C21` (stereo not drawn): 11.1% (inactive); `COc1cccc(NC(=O)NC2CCCc3ccccc32)c1` (stereo not drawn): 0.07% (inactive).
Next, `O=C(O)CSc1c2c(nc3cc(C(=O)NCCN4CCOCC4)ccc13)CCC2`: -7.4% (inactive); `O=C(NCCCN1CCOCC1)c1ccc(CS(=O)(=O)Cc2ccc(Cl)cc2)o1`: 2.9% (inactive).
Consider `O=c1oc2ccccc2c(Nc2ccccc2)c1[N+](=O)[O-]`, for which the inhibition was -3.06% (inactive).
For `Cc1ccc(Nc2c([N+](=O)[O-])c(=O)oc3ccccc23)cc1C`, the inhibition was 60.5% (inactive).
For `CN1C(=O)NC(=O)/C(=C\C=C\c2ccccc2[N+](=O)[O-])C1=O` the value was 3.14% (inactive); for `N#C/C(=C/c1ccc(Br)s1)C(=O)NCCc1c[nH]c2ccccc12`, -14% (inactive); for `N#C/C(=C\c1ccc(N2CCOCC2)o1)C(=O)NCCc1ccccc1`, 1.46% (inactive).
For `O=C(Nc1ccccc1)N(Cc1ccccc1)Cc1ccccc1` the value was 9.83% (inactive); for `C=CCNC(=O)Nc1cc(Cl)ccc1OC`, -2.63% (inactive); for `CC(=O)c1cccc(OCC(=O)c2cc(C)n(-c3cc(C)on3)c2C)c1`, 17.2% (inactive).
For `Cc1cc(C(=O)COc2ccc3ccc(=O)oc3c2)c(C)n1C` the value was -5.12% (inactive); for `Cc1ccc2occ(C3N[C@H](C(=O)O)CS3)c(=O)c2c1` (stereo partly drawn), -2.55% (inactive); for `COc1ccc(NS(=O)(=O)c2ccc3nc(COc4ccc(C#N)cc4)[nH]c3c2)cc1`, 12.1% (inactive).
As for `COc1ccc(NS(=O)(=O)c2ccc3nc(COc4ccc5ccccc5c4)[nH]c3c2)cc1`, the inhibition is 15.1% (inactive).
`CC(=O)c1c(C)nn(CC(O)Cn2c3c(c4cc(C)ccc42)CCCC3=O)c1C` (stereo not drawn): the inhibition is 7.8% (inactive).
Take `COc1cccc(-n2nnc3c(=O)n(CC(=O)N4CCC(Cc5ccccc5)CC4)cnc32)c1`: the inhibition was 2.62% (inactive).
Next, `COc1ccc(-n2nnc3c(=O)n(CC(=O)N4CCC(Cc5ccccc5)CC4)cnc32)cc1`: -2.81% (inactive); `O=C1[C@@H]2[C@@H]3C[C@@H]([C@H]4ON=C(c5ccc(OCc6ccccc6)cc5)[C@@H]34)[C@@H]2C(=O)N1c1ccc2c(c1)OCO2`: 0.02% (inactive); `O=C(Nc1ccc(-c2cnco2)cc1)c1ccc(Cl)cc1`: -6.64% (inactive).
Next, `O=C(Nc1ccc(-c2cnco2)cc1)c1ccccc1`: 3.05% (inactive); `Cc1cc(C(C)(C)C)ccc1OCCn1ccnc1`: -6.1% (inactive).
For `O=C(Cc1ccccc1)N/N=C/c1ccccc1Cl` the value was 7.74% (inactive); for `CCOC(=O)c1cccc(NC(=O)CCc2nc(-c3ccccc3F)no2)c1`, 66.8% (inactive).
For `CC(C)CNC(=O)CCc1nc(-c2ccccc2)no1`, the inhibition is -9.52% (inactive).
For `O=C(O)CCc1nc(-c2ccc(Cl)cc2)no1` the value was -0.01% (inactive); for `Cc1cccc(-c2noc(CCC(=O)Nc3ccc(C(N)=O)cc3)n2)c1`, 0.33% (inactive); for `COc1ccc(-c2noc(CCCC(=O)Nc3ccc(C(N)=O)cc3)n2)cc1`, -9.14% (inactive).
Next, `Cc1cccc(-c2noc(CCC(=O)Nc3ccccc3)n2)c1`: 1.97% (inactive); `Cc1ccc(-c2noc(CCC(=O)Nc3ccccc3C)n2)cc1`: 13.8% (inactive); `Cc1cccc(-c2noc(CCCC(=O)Nc3ccc(C(N)=O)cc3)n2)c1`: 0.64% (inactive).
Next, `O=C(CCc1ccccc1)NCCc1nc2ccccc2[nH]1`: -3.29% (inactive); `CCN(c1ccccc1)S(=O)(=O)c1ccc(Cl)c(NC(=O)CN2C(=O)NC3(CCCC3)C2=O)c1`: -9.72% (inactive).
With `CCC(C)(C(=O)NC1CCCC1)N(C)C(=O)c1ccccn1` (stereo not drawn), the inhibition was -3.46% (inactive).
Turning to `COc1ccc2c(CC(=O)OCC(=O)c3ccccc3OC)coc2c1`, the inhibition was 3.25% (inactive).
With `O=C(CN1CCCCCCC1)Nc1ccc(Cl)cc1Cl`, the inhibition was -1.9% (inactive).
For `CC1=NN(c2ccccc2)C(=O)/C1=C\c1sccc1C` the value was -4.07% (inactive); for `COC(=O)c1ccc(/C=N/OCC(=O)NCc2ccc(F)cc2)cc1`, 6.23% (inactive).
Next, `CC(C)CC1NC2(C(=O)N(C)c3ccccc32)C2C(=O)N(C(C)C)C(=O)C12` (stereo not drawn): 0.86% (inactive); `N#Cc1c(-c2ccccc2)nc2n(-c3ccccc3)nc(C(=O)Nc3ccccc3)n2c1=O`: 8.32% (inactive).
For `N#Cc1ccccc1CSc1nnc(Cc2ccccc2)o1` the value was 0.34% (inactive).
Regarding `CC(C)=Cc1c(O)nc2ccccn2c1=O`, the inhibition is -3.05% (inactive).
For `Cc1c(NC(=O)CSCc2ccc(Br)cc2)c(=O)n(-c2ccccc2)n1C` the value was -6.02% (inactive).
Next, `CCc1ccccc1NC(=O)CCc1nc(-c2ccc(C)cc2)no1`: -5.75% (inactive); `NC(=O)c1ccc(NC(=O)CCCc2nc(-c3ccccc3Cl)no2)cc1`: -1.91% (inactive); `Cc1ccc(-c2noc(CCC(=O)Nc3ccc(C)cn3)n2)cc1`: 25.6% (inactive).
Next, `COc1ccccc1-c1noc(CCC(=O)Nc2ccccc2Cl)n1`: -5.64% (inactive); `O=C(/C=C/c1ccco1)N(Cc1cccc(Br)c1)C1CCS(=O)(=O)C1` (stereo not drawn): -13.6% (inactive).
As for `Cc1ccc(NC(=O)c2ccc(N3CCOCC3)c([N+](=O)[O-])c2)cc1S(=O)(=O)N1CCOCC1`, the inhibition is 5.87% (inactive).
Next, `COc1cc(CNCC(C)C)cc(Br)c1OCC(=O)Nc1ccccc1`: 0.75% (inactive); `CCN(CC)CCNCc1cc(Cl)c(OCC(=O)Nc2ccccc2)c(OC)c1`: 7.36% (inactive); `O=C(Cn1c2[n+](c3ccccc31)CC(O)CS2)c1ccccc1` (stereo not drawn): -6.67% (inactive).
Consider `CCC(=O)N1CCN(c2ccc(OC)cc2[N+](=O)[O-])CC1`, for which the inhibition is -1.32% (inactive).
For `NS(=O)(=O)c1ccc(-c2ccc(/C=C3\SC(=S)N(C4CCS(=O)(=O)C4)C3=O)o2)cc1` (stereo not drawn) the value was -2.38% (inactive); for `NS(=O)(=O)c1ccc(-c2ccc(C=NC3CCS(=O)(=O)C3)o2)cc1` (stereo not drawn), -11.7% (inactive).
Next, `CC(C)Cn1c(N)c(C(=O)COC(=O)c2ccc(F)cc2)c(=O)n(C)c1=O`: 6.86% (inactive); `CN(C)c1nc(N)nc(CSc2nnnn2-c2ccc(F)cc2)n1`: -2.97% (inactive).
For `CCCOc1ccc(OC(=O)c2ccc(Br)o2)cc1` the value was 3.47% (inactive); for `CC(=O)c1ccc(OC(=O)c2ccc(Br)o2)cc1`, -1.59% (inactive); for `CCC(=O)NCCc1nc2ccccc2n1Cc1ccc(C)cc1`, -3.53% (inactive).
As to `CCC(=O)Nc1nc2ccccc2n1CCN(C)C`, the inhibition was 0.79% (inactive).
Consider `CCC(=O)Nc1nonc1-c1nc2ccccc2n1Cc1ccccc1`, for which the inhibition was 22.2% (inactive).
Next, `CC(=O)NCCc1nc2ccccc2n1Cc1ccc(Cl)cc1`: -2.45% (inactive); `CCC(=O)NCCc1nc2ccccc2n1Cc1ccccc1`: -11.3% (inactive).
Consider `CCC(=O)Nc1nc2ccccc2n1CCN(CC)CC`, for which the inhibition is -1.49% (inactive).
For `NCCNC(=O)Cc1cccc(NC(=O)Cc2ccc(Nc3ncnc4c3ncn4[C@@H]3O[C@H](CO)[C@@H](O)[C@H]3O)cc2)c1` the value was 10.9% (inactive); for `COc1ccc(C(=O)c2ccc3oc(-c4ccc(OC)cc4)c(C#CCCO)c3c2)cc1`, 6.95% (inactive); for `Cc1ccccc1NC(=O)c1ccc(F)c(S(=O)(=O)N2CCCCC2)c1`, -2.34% (inactive).
For the compound `CCn1cc(Br)c(C(=O)Nc2ccc(F)c(Cl)c2)n1`, the inhibition is -11.6% (inactive).
Next, `CCOCCCNC(=O)c1ccc(NC(C)=O)cc1`: -8.03% (inactive); `CC(=O)C1=C(O)C(=O)N(C)C1c1ccccc1F` (stereo not drawn): 0.41% (inactive); `CN(C[C@H](Cc1ccccc1)N(C[C@H](CC1CCCCC1)N(CCc1ccccc1)N=O)N=O)N=O`: -1.37% (inactive).
For `CC(C)Sc1ncc(S(=O)(=O)c2ccccc2)c(=O)[nH]1` the value was -2.21% (inactive); for `C=CCn1c(O)c(C(C)=Nc2ccc3c(c2)CCC3)c(=O)[nH]c1=O`, 54.5% (inactive).
For `C=CCn1c(O)c(C(C)=Nc2ccc(C(=O)O)cc2)c(=O)[nH]c1=O` the value was -11.5% (inactive).
With `C=CCn1c(O)c(C(C)=Nc2ccc(NC(C)=O)cc2)c(=O)[nH]c1=O`, the inhibition is -0.17% (inactive).
Next, `CCCCn1c(O)c(C(CC)=Nc2ccc(C(=O)O)cc2)c(=O)[nH]c1=O`: -1.19% (inactive).
Next, `CCCCn1c(O)c(C(C)=Nc2ccc(C(=O)O)cc2)c(=O)[nH]c1=O`: -16.2% (inactive).
For `CCCCn1c(O)c(C(CC)=Nc2ccc(OC)cc2OC)c(=O)[nH]c1=O` the value was -1.05% (inactive); for `CCCCn1c(O)c(C(CC)=Nc2ccc3c(c2)CCC3)c(=O)[nH]c1=O`, 74.9% (inactive).
In the case of `CCCCn1c(O)c(C(C)=Nc2ccc3c(c2)CCC3)c(=O)[nH]c1=O`, the inhibition is 7.92% (inactive).

Source of the values: PubChem BioAssay AID1626 (SRMLSC, 2009).
